These results are taken from PubChem BioAssay (NCI).

The nature of test [1]: NCI Yeast Anticancer Drug Screen. Data for the rad50 strain (AID 155).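 Note: 0% = growth of vehicle-only cultures of the same strain.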 Conditions: S. cerevisiae rad50 strain growth inhibition, stronger effect = higher value. In short, it runs like this:
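Vehicle-treated cultures provide the reference for the growth inhibition reported for compound-exposed, repair-deficient yeast.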

A short description of test [2]: NCI Yeast Anticancer Drug Screen. Data for the mec2-1 strain (AID 157). Conditions: S. cerevisiae mec2-1 strain, stronger effect = higher value. Summed up:
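Cells of the genetically defined mec2-1 yeast strain are incubated with test compound. Inhibition of growth is calculated against vehicle-treated controls.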

The nature of test [3]: NCI Yeast Anticancer Drug Screen. Data for the sgs1 mgt1 strain (AID 161).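 Note: 0% = growth of cultures given vehicle only.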 Conditions: S. cerevisiae sgs1 mgt1 strain, stronger effect = higher value. Summed up:
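Inhibition of yeast growth, normalised to vehicle-treated controls, is reported for a strain bearing genetic alterations in DNA damage repair.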

Test [4] can be described thus: NCI Yeast Anticancer Drug Screen. Data for the cln2 rad14 strain (AID 165).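 Note: 0% = growth equal to vehicle treated cultures.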 Conditions: S. cerevisiae cln2 rad14 strain, stronger effect = higher value. In short, it runs like this: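 The screen exposed genetically defined yeast (cln2 rad14) to test compounds and scored growth inhibition relative to vehicle-treated controls.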
A short description of test [5]: NCI Yeast Anticancer Drug Screen. Data for the bub3 strain (AID 167). Conditions: S. cerevisiae bub3 mutant strain, stronger effect = higher value. Summed up:
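Mutant yeast screening strain plus compound; vehicle-treated cultures serve as the 0% inhibition reference.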

The nature of test [6]: NCI Yeast Anticancer Drug Screen. Data for the mlh1 rad18 strain (AID 175). Conditions: S. cerevisiae mlh1 rad18 strain growth inhibition, stronger effect = higher value. Summed up: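 Compound-treated yeast growth, normalised to vehicle controls. Strain bears defined DNA repair mutations.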
Where [7] appears, read: at 5.0 µM (retest, dose inferred, filed as 0.5).
Setting [8] is: at 50.0 µM (retest, dose inferred, filed as 5.0).

Values joined by “and” are separate entries in the source; they are usually repeats but may differ in a detail not shown here. Equal entries are not always repeated. About 79,000 compounds went through this panel and 15% of them were active in at least one assay; those are over-represented in the sample as a whole. A structure can be active in one record and inactive in another. Active and inactive are the calls of the source. Cut-off read from the data, not from the text of the source: active = growth inhibition above about 70%; inactive = the rest.

With `c1ccc(Cc2cc3ccccc3c3ccccc23)cc1`, the growth inhibition in test [1] (setting [7]) is 4% (inactive); in test [1] (setting [8]), 14% (inactive); in test [1] (at 50.0 µM), 20.1% (inactive); in test [2] (setting [7]), 5% (inactive); in test [2] (setting [8]), 23% (inactive); in test [2] (at 50.0 µM) it was 14.9% (inactive). The growth inhibition in test [3] (setting [7]) is 2% (inactive); in test [3] (setting [8]), -3% (inactive); in test [3] (at 50.0 µM), -6.6% (inactive); in test [4] (setting [7]), 16% (inactive); in test [4] (setting [8]), 6% (inactive); in test [4] (at 50.0 µM), -0.55% (inactive). Moreover, the growth inhibition is 2% (inactive) in test [5] (setting [7]); 3% (inactive) in test [5] (setting [8]); 91.3% (active) in test [5] (at 50.0 µM); 4% (inactive) in test [6] (setting [7]); -2% (inactive) in test [6] (setting [8]); 82.5% (active) in test [6] (at 50.0 µM).

On to `CS(=O)(=O)OC1CC(n2ccc(=O)[nH]c2=O)OC1COC(c1ccccc1)(c1ccccc1)c1ccccc1` (stereo not given), for which the growth inhibition in test [1] (setting [7]) is -14% (inactive); in test [1] (setting [8]), 95% (active); in test [1] (at 50.0 µM) it was 14.9% (inactive) and 97% (active); in test [2] (setting [7]), -4% (inactive); in test [2] (setting [8]), 95% (active); in test [2] (at 50.0 µM), -4.6% (inactive) and 97% (active). Also, the growth inhibition in test [3] (setting [7]) was -17% (inactive); in test [3] (setting [8]) it was 54% (inactive); in test [3] (at 50.0 µM), 11.3% (inactive) and 50.5% (inactive); in test [4] (setting [7]), 0% (inactive); in test [4] (setting [8]), 92% (active); in test [4] (at 50.0 µM), 2.9% (inactive) and 96.3% (active). Further, the growth inhibition was -3% (inactive) in test [5] (setting [7]); 86% (active) in test [5] (setting [8]); 7.25% (inactive) and 97.8% (active) in test [5] (at 50.0 µM); 0% (inactive) in test [6] (setting [7]); 97% (active) in test [6] (setting [8]); 5.6% (inactive) and 97% (active) in test [6] (at 50.0 µM).

`O=Nc1ccc(C=C2C(=O)C=CC2=O)cc1`: the growth inhibition was 94% (active) in test [1] (setting [7]); 98% (active) in test [1] (setting [8]); 99.5% (active) in test [1] (at 50.0 µM); 99% (active) in test [2] (setting [7]); 99% (active) in test [2] (setting [8]); 99.7% (active) in test [2] (at 50.0 µM). Besides, the growth inhibition in test [3] (setting [7]) was 94% (active); in test [3] (setting [8]), 99% (active); in test [3] (at 50.0 µM) it was 99.4% (active); in test [4] (setting [7]) it was 72% (active); in test [4] (setting [8]), 98% (active); in test [4] (at 50.0 µM), 99% (active). Further, the growth inhibition in test [5] (setting [7]) is 84% (active); in test [5] (setting [8]), 99% (active); in test [5] (at 50.0 µM), 99.4% (active); in test [6] (setting [7]), 97% (active); in test [6] (setting [8]), 98% (active); in test [6] (at 50.0 µM) it was 99.5% (active).

With `O=C1NS(=O)(=O)c2ccccc21`, the growth inhibition was -9% (inactive) in test [1] (setting [7]); -81% (inactive) in test [1] (setting [8]); 23.3% (inactive) and 33% (inactive) in test [1] (at 50.0 µM); -30% (inactive) in test [2] (setting [7]); -32% (inactive) in test [2] (setting [8]); 13.6% (inactive) and -8.5% (inactive) in test [2] (at 50.0 µM). Also, the growth inhibition was -11% (inactive) in test [3] (setting [7]); -43% (inactive) in test [3] (setting [8]); -12.1% (inactive) and 24.2% (inactive) in test [3] (at 50.0 µM); -2% (inactive) in test [4] (setting [7]); -17% (inactive) in test [4] (setting [8]); 47.5% (inactive) and 29.4% (inactive) in test [4] (at 50.0 µM). Also, the growth inhibition in test [5] (setting [7]) was -29% (inactive); in test [5] (setting [8]), -122% (inactive); in test [5] (at 50.0 µM), 30.9% (inactive) and 50.3% (inactive); in test [6] (setting [7]), -6% (inactive); in test [6] (setting [8]), -43% (inactive); in test [6] (at 50.0 µM), -19.4% (inactive) and 20.9% (inactive).

For the compound `c1ccc(-c2nc3ccccc3[nH]2)cc1`, the growth inhibition in test [1] (setting [7]) is 1% (inactive); in test [1] (setting [8]), 28% (inactive); in test [1] (at 50.0 µM) it was 6.4% (inactive) and 34.6% (inactive); in test [2] (setting [7]) it was -3% (inactive); in test [2] (setting [8]), 19% (inactive); in test [2] (at 50.0 µM), -5.55% (inactive) and 5.3% (inactive). Moreover, the growth inhibition in test [3] (setting [7]) was -11% (inactive); in test [3] (setting [8]), 29% (inactive); in test [3] (at 50.0 µM), -8.85% (inactive) and 1% (inactive); in test [4] (setting [7]), 4% (inactive); in test [4] (setting [8]) it was 39% (inactive); in test [4] (at 50.0 µM) it was -50.4% (inactive) and -4.4% (inactive). For the same compound, the growth inhibition in test [5] (setting [7]) was 0% (inactive); in test [5] (setting [8]), 24% (inactive); in test [5] (at 50.0 µM) it was -13.2% (inactive) and -5.15% (inactive); in test [6] (setting [7]), 0% (inactive); in test [6] (setting [8]), 74% (active); in test [6] (at 50.0 µM) it was -0.55% (inactive) and 43% (inactive).
